Measured values taken from PubChem BioAssay AID591 (National Center for Advancing Translational Sciences (NCATS), 2007).
The campaign covered roughly 59,000 compounds. About 60 (0.1%) were called active. No rule for the calls is given here. Only a selection was taken, and actives are over-represented in it overall.

Assay: qHTS Assay for Spectroscopic Profiling in A488 Spectral Region
Details: compound autofluorescence; max dye equivalency: Compound Type: qHTS ECL - SigmaAldrich, hits give high values unless noted; outcome: dye equivalency, Compound Type: qHTS ECL - MLSMR unless noted
Description: NIH Molecular Libraries Screening Centers Network [MLSCN]
NIH Chemical Genomics Center [NCGC]
Occasionally, the artifactual effect may originate from the compounds own spectral or other biophysical properties which generally tend to track its assay concentration. Pre-screening/profiling the library with respect to the compounds spectral properties should help one exclude false positives early on. While the most informative fluorescent profiling data set is obtained by performing a full excitation and emission scan of each well by using a monochromator-based plate reader, such an approach is practical only on a very limited scale as scanning each well requires long time. An alternative approach, applied here, is to perform plate reader scans using selected excitation and emission wavelength pairs to generate a multidimensional relational database that correlates compound concentration and the respective relative fluorescence intensity at a given wavelength set. A standard curve of Alexa 488 (A488) present on each plate as six-point concentration series, was used to compute a normalized fluorescence response, termed dye-equivalent concentration, for each compound at each concentration.
NCGC Assay Protocol Summary:
100 mM Tris buffer, pH 8.0
The wells in columns 1 through 4 of a Kalypsys polypropylene 1536-well compound plate were filled with standard solutions of fluorophore corresponding to the spectral region of interest. Solutions of A488 were placed in the following wells: Y1, Z1: 3 mM, Y2, Z2: 300 uM, Y3, Z3: 30 uM, Y4, Z4: zero (DMSO), AA1, AB1: 3 uM, AA2, AB2: 900 nM, AA3, AB3: 300 nM, AA4, AB4: zero (DMSO).
Six uL of buffer were dispensed to 1536-well Greiner black plates. Compounds and dye standards (23 nL) were transferred via Kalypsys PinTool. The plates were incubated for 15 min at room temperature, and then read on ViewLux (Perkin-Elmer) High-throughput CCD imager using 480 nm and 540 nm excitation and emission filter set.
Keywords: NIH Roadmap, MLSCN, MLI, MLSMR, qHTS, NCGC, A488, A-488, Fluorescent Profiling.

outcome, inactive:
FC(F)(F)c1cccc(Nc2ncnc3ccccc23)c1 inactive [dye equivalency, Compound Type: qHTS ECL - DPISMR]
COc1ccc2oc(C)c(NC(C)=O)c2c1
O=C(c1ccco1)N1CCN(CC(=O)N(C2CCCCC2)C2CCS(=O)(=O)C2)CC1 (stereo unspecified)
COC(=O)Cc1c(C)c2ccc(OCC(=O)NCc3ccc4c(c3)OCO4)cc2oc1=O inactive [dye equivalency, Compound Type: qHTS ECL - DPISMR]
CCOc1ccc(OCC)c(NC(=O)CN(C)S(=O)(=O)c2cccc3nsnc23)c1
O=C(Cn1c(-c2ccccn2)nc2ccccc21)NCCN1CCOCC1 inactive [dye equivalency, Compound Type: qHTS ECL - DPISMR]
CN(C)C(=O)c1ccc(-c2cncnc2Nc2ccccc2)cc1 inactive [dye equivalency, Compound Type: qHTS ECL - Pharmacopeia]
CCNC(=O)CCc1nc(-c2ccc(C(C)(C)C)cc2)no1 inactive [dye equivalency, Compound Type: qHTS ECL - DPISMR]
COCCNc1ncnc2ccc(-c3cccnc3)cc12 inactive [dye equivalency, Compound Type: qHTS ECL - Pharmacopeia]
O=C1c2ccccc2C(=O)N1c1ccccc1S(=O)C(F)(F)F (stereo unspecified) inactive [dye equivalency, Compound Type: qHTS ECL - DPISMR]
CCCc1nc2ccccc2c(=O)n1/N=C/c1ccc(O)c(O)c1 inactive [dye equivalency, Compound Type: qHTS ECL - DPISMR]
CN(Cc1ccco1)c1cc(-c2ccccc2C(F)(F)F)ncn1 inactive [dye equivalency, Compound Type: qHTS ECL - Pharmacopeia]
COCCn1c(=O)c(-c2cc(F)cc(F)c2)nc2cncnc21 inactive [dye equivalency, Compound Type: qHTS ECL - Pharmacopeia]
CNC(=O)NCCN1CCCC1=O
O=C(CCS(=O)(=O)c1cccc2nonc12)NCCc1ccccc1Cl
CCCN1C(=O)C(NS(=O)(=O)c2ccc(N)cc2)(C(F)(F)F)C(C(=O)OC)=C1C (stereo unspecified) inactive [dye equivalency, Compound Type: qHTS ECL - DPISMR]
O=c1c(-c2ccc(F)cc2)nc2cnc(N3CCNCC3)nc2n1Cc1cccs1 inactive [dye equivalency, Compound Type: qHTS ECL - Pharmacopeia]
CN1CCN(S(=O)(=O)c2ccc3[nH]cc(C(=O)O)c(=O)c3c2)CC1 inactive [dye equivalency, Compound Type: qHTS ECL - DPISMR]
c1n[nH]c(NCc2ccc3c(c2)OCO3)n1
COc1ccc(OCc2cccc(C(=O)N3CCCC3)c2)cc1
Cc1cnc(CNc2cc(-c3c(C)noc3C)ncn2)cn1 inactive [dye equivalency, Compound Type: qHTS ECL - Pharmacopeia]
Nc1nc(N)c2[nH]c(CNc3ccc(C(=O)O)cc3)nc2n1 inactive [dye equivalency, Compound Type: qHTS ECL - NCI]
O=C(NCc1ccc(Cl)cc1)c1cc2c(nc3sccn32)s1
CC(=NC1CCN(Cc2ccccc2)CC1)c1c(O)[nH]c(=O)[nH]c1=O inactive [dye equivalency, Compound Type: qHTS ECL - DPISMR]
Cc1nc2cnc(N3CCNCC3)nc2n(Cc2ccc(F)cc2)c1=O inactive [dye equivalency, Compound Type: qHTS ECL - Pharmacopeia]
Clc1ccc(Cn2ncc3c(NCc4cccnc4)ncnc32)cc1 inactive [dye equivalency, Compound Type: qHTS ECL - DPISMR]
COc1cc(OC)cc(C(=O)Nc2ccc(-c3nc4ccccc4o3)c(O)c2)c1
Cc1cccc(N2CCN(C(c3ccccc3)c3nnnn3CC3CCCO3)CC2)c1C (stereo unspecified)
CCOC(=O)N1CCN(C(=O)c2ccc3nc4cc(Cl)ccc4c(=O)n3c2)CC1
COCCn1c(=O)c(-c2ccccc2)nc2cnc(N3CCOCC3)nc21 inactive [dye equivalency, Compound Type: qHTS ECL - Pharmacopeia]
COc1ccc(-c2nc3cnc(Oc4ccccc4)nc3n(Cc3cccs3)c2=O)cc1 inactive [dye equivalency, Compound Type: qHTS ECL - Pharmacopeia]
O=C(Nc1ccccc1)N(Cc1cccnc1)Cc1ccco1 inactive [dye equivalency, Compound Type: qHTS ECL - DPISMR]
COc1ccc(-n2c(=O)c(C)nc3cnc(N4CCOCC4)nc32)cc1 inactive [dye equivalency, Compound Type: qHTS ECL - Pharmacopeia]
Cc1noc(C)c1S(=O)(=O)Nc1ccc(C(=O)O)cc1 inactive [dye equivalency, Compound Type: qHTS ECL - DPISMR]
c1ccc(-n2ncc3c2ncn2c(C4CCCCC4)nnc32)cc1 inactive [dye equivalency, Compound Type: qHTS ECL - DPISMR]
Cc1ccc(C(=O)NC2CC(C)(C)NC(C)(C)C2)c(C)c1
O=C(Oc1ccc2c(c1)CN(Cc1ccccc1)CO2)c1ccccc1 inactive [dye equivalency, Compound Type: qHTS ECL - NCI]
CCOC(=O)CSc1nnc(-c2ccncc2)o1 inactive [dye equivalency, Compound Type: qHTS ECL - DPISMR]
COc1cc([C@H]2c3cc4c(cc3[C@@H](O[C@@H]3O[C@H]5CO[C@@H](C)O[C@]5(O)C[C@H]3O)[C@@H]3COC(=O)[C@H]23)OCO4)cc(OC)c1O inactive [dye equivalency, Compound Type: qHTS ECL - SigmaAldrich]
CCNc1ncc2nc(CCc3ccccc3)c(=O)n(-c3ccc(OC)cc3)c2n1 inactive [dye equivalency, Compound Type: qHTS ECL - Pharmacopeia]
O=c1cnc2cnc(Nc3ccccc3)nc2n1Cc1ccc(F)cc1 inactive [dye equivalency, Compound Type: qHTS ECL - Pharmacopeia]
